Consider 13 compounds from PubChem BioAssay.

Calls of active or inactive are those of the source.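 How the source made its calls, unless noted: active means NADPH fluorescence slope more negative than the mean of all samples by about 3 SD, 99.7% confidence; inactive means the rest.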

Assay [1] in a line: inhibitors of TNFa-induced NFkB p65 translocation, primary screen, imaging, HUVEC, MLSMR starter and 10KST1 sets (AID 438;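 active means inhibition above 20% together with a positive visual image hit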;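 further: compound added about 3h40 before a 20 min TNFalpha stimulation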;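 on inhibition: signal is the nuclear over cytoplasmic p65 intensity ratio per well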). To be noted: HUVEC TNFa-induced p65 nuclear translocation; cell count: measured here: nuclei count (cytotoxicity indicator), at 2.08 µM; inhibition: at 2 µM, stronger effect = higher value, 0% TNFa-plus-vehicle, 100% no-TNFa wells.
A short description of assay [2]: inhibitors of E-selectin induction by TNFa, primary screen, imaging, HUVEC, immunofluorescence, MLSMR starter and 10KST1 sets (AID 487;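 active means visually confirmed hit in the image check and inhibition above 20%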;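 on inhibition: signal is fraction of cell area covered by stained E-selectin grains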;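 on nuclei count: 100% = median nuclei count of all wells on the same plate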). The following applies: HUVEC TNFalpha-induced E-selectin immunofluorescence imaging, at 2 µM; inhibition: stronger effect = higher value; nuclei count: measured here: cell number, toxicity.
Assay [3] is described as follows: DUSP6 inhibitors restoring Erk phosphorylation by chemical complementation, primary imaging in DUSP6-transfected HeLa (AID 609;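 active means compounds giving at least 50% inhibition in the cell-based MKP-3 phosphatase rescue imaging test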;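 on inhibition: phospho-Erk level distribution per well compared with pooled transfected vehicle control wells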). To be noted: HeLa MKP-3 transfected, phospho-Erk imaging KS statistic, at 10 µM, cells stimulated with TPA for 15 min.
In assay [4] the target is Dual specificity protein phosphatase 6 (Homo sapiens) (UniProt Q16828). The description is as above. The following applies: HeLa MKP-3 transfected, phospho-Erk imaging KS statistic; at 10 µM; stronger effect = higher value; cells stimulated with TPA for 15 min.
Assay [5] concerns the target Voltage-gated potassium channel subunit beta-2 (Rattus norvegicus) (UniProt P62483). In words: KvBeta enzyme negative modulators, primary screen, biochemical, NADPH fluorescence (AID 622;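 active means fluorescence slope higher than the sample average by over 3 SD, cut at about -0.22 in these data, passing the limit was not always enough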;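 further: slope of raw intensity against log time taken from 70 to 1610 s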). The following applies: recombinant KvBeta, 4-cyanobenzaldehyde reduction, at 10 µM, stronger effect = higher value.
Assay [6] has the same target. In words: KvBeta positive modulators, primary screen, biochemical, NADPH fluorescence (AID 623).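 Further: fluorescence intensity change per second fitted from 20 to 320 s.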 To be noted: Recombinant KvBeta, NADPH fluorescence decrease slope, 10 min; at 10 µM; stronger effect = lower value.
Assay [7] deals with Alpha-2C adrenergic receptor (Homo sapiens) (UniProt P18825). In words: modulators of alpha2C/GIRK thallium flux, primary screen, cell-based, HEK293 alpha2C/GIRK1/2 (AID 624;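 active means fluorescence slope after compound addition differing from the mean of all screened samples at 99.7% confidence, in either direction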;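 further: slope of fluorescence ratio to pre-addition baseline per second over 15 to 24 s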). The following applies: thallium flux BTC fluorescence, at 10 µM, actives lie on both sides.
Assay [8] in a line: inhibitors of Chlamydomonas gravitaxis, primary screen, whole organism, Chlamydomonas reinhardtii, WT vs cilia-less mutant, absorbance, 96-well (AID 463189;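 active means inhibition at or above 50% relative to wild type and mutant plate controls; inactive means inhibition below 50%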;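 further: 0% = wild type cc124 cells in DMSO and 100% = ciliumless bld1 mutant cells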). The following applies: OD600 absorbance, 2 days, at 10 µM, stronger effect = higher value.
Assay [9] is described as follows: inhibitors of larval lipid processing in zebrafish, primary screen, whole organism, PED6 fluorescence, gall bladder and intestine (AID 686;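 active means a full or partial loss of lipid-probe fluorescence in the fish gall bladder, intestine or both, judged by eye; inactive means no fluorescence loss, or compound toxic to the fish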;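 further: larvae 5 to 7 days old with five fish per well; signal comes from phospholipase A2 cleavage of quenched PED6 carried via bile; overnight exposure to compound and PED6 before scoring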). The following applies: Zebrafish larvae PED6 lipid processing, fluorescence scoring; screened at 20 µM (by protocol).
A short description of assay [10]: inhibitors of Sendai virus-induced IRF3 signaling, primary screen, TLR/RLR signaling modifier project, cell-based, Sendai virus stimulus, luciferase, 10K MLSCN set (AID 602276;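 active means inhibition at or above 50% at 10 µM; inactive means inhibition below 50%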;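 further: firefly luciferase from ISG56 promoter only with Renilla not read in this screen; 0% = Sendai virus plus DMSO and 100% = medium plus DMSO without virus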). To be noted: HEK293 RL24 IRF3 luciferase reporter, at 10 µM, stronger effect = higher value.
A short description of assay [11]: inhibitors of poly I:C-induced TLR3 signaling, primary screen, cell-based, poly I:C stimulus, luciferase, 10K MLSCN set (AID 602277;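 active means inhibition of the reporter signal at or above 50%; inactive means inhibition below 50%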). To be noted: HEK293-TLR3 RL24 IRF3 luciferase reporter, at 10 µM, stronger effect = higher value. (In general: In a reporter assay the amount or activity of a reporter protein is the signal.)
The mark [12] stands for this setting: measured here: cell density z-score.
Setting [13] is: measured here: nuclear c-Myc green intensity z-score.
Where [14] appears, read: measured here: nuclear pErk red intensity z-score, stronger effect = higher value.

As usually defined, the inhibition is the relative decrease from the control value, in per cent.

Voltage-gated potassium channel subunit beta-2 (Rattus norvegicus), sequence (P62483 whole entry, looked up): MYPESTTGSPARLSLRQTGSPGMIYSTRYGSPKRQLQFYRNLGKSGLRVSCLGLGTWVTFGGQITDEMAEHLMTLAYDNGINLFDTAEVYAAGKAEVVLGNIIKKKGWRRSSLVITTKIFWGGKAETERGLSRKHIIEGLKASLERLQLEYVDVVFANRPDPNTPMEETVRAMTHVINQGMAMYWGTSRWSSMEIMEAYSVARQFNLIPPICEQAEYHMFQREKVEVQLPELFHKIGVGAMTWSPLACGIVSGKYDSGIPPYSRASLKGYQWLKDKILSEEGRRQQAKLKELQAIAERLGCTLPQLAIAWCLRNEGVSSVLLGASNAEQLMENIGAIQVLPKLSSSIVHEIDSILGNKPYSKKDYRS
Alpha-2C adrenergic receptor (Homo sapiens), sequence (P18825 whole entry, looked up): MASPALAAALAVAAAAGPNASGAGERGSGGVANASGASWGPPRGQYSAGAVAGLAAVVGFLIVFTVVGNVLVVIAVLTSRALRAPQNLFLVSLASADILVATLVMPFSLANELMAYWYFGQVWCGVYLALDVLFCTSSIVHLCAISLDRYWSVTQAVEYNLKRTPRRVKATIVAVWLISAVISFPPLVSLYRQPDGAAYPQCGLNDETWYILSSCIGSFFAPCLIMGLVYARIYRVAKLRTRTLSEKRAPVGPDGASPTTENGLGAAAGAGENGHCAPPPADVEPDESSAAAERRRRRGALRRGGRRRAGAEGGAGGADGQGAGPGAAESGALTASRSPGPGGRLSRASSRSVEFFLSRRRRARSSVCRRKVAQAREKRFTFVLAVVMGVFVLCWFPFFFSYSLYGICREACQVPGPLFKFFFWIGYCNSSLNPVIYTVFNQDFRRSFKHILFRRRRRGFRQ
Dual specificity protein phosphatase 6 (Homo sapiens), sequence (Q16828 whole entry, looked up): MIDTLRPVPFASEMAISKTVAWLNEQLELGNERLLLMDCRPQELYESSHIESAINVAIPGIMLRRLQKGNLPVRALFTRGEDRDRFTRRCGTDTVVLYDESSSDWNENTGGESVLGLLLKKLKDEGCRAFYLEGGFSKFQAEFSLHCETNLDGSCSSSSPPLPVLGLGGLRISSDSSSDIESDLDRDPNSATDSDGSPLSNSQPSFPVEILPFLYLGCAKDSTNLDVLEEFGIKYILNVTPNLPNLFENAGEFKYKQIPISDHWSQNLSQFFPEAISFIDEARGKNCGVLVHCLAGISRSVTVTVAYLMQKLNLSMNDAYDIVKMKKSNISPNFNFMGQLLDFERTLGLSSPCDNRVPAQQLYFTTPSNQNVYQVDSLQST

In the case of `COc1ccc(C2C=C(c3ccc(Cl)cc3)Nc3nc(NC(C)=O)nn32)cc1` (stereo not given), in assay [1], the cell count was 325. Besides, the inhibition in assay [1] is 1.9% (inactive); in [2] it was -27.6% (inactive); in [4], -8.76% (inactive); in [8] it was 7.51% (inactive). The same compound returned a nuclei count in [2] of 159%. In addition, the z-score is -0.557 in assay [3] (setting [12]), 0.239 in [3] (setting [13]) and 0.747 in [3] (setting [14]). In addition, in assay [5], the fluorescence slope was -0.144 (inactive). Also, in [6], the NADPH fluorescence slope is 4.9e-05 (inactive). For the same compound, the slope in assay [7] is 0.00461 (inactive).

As for `COc1ccc(/C(O)=C2/C(=O)C(=O)N(CCN3CCOCC3)C2c2ccccn2)cc1OC` (stereo not given), the cell count in assay [1] is 409. The inhibition in assay [1] is -7.4% (inactive); in [2], -125% (inactive); in assay [4] it was 15.8% (inactive); in assay [8] it was 6.74% (inactive). Moreover, in assay [2], the nuclei count is 158%. Also, the z-score in assay [3] (setting [12]) was 1.75; in [3] (setting [13]), -1.41; in assay [3] (setting [14]), 1.12. Besides, the fluorescence slope in [5] was -0.419 (inactive). Further, the NADPH fluorescence slope in assay [6] was -9.3e-05 (inactive). Moreover, the slope in assay [7] was 0.00847 (inactive).

With `Oc1ccccc1-c1nc(NCCN2CCOCC2)c2ccccc2n1`, the cell count in assay [1] was determined as 268. The inhibition in [1] is -6.5% (inactive); in assay [2] it was 14.7% (inactive); in assay [4], 1.6e-07% (inactive); in assay [8] it was 62.5% (active). Also, the nuclei count in assay [2] came out at 96.7%. Moreover, the z-score in assay [3] (setting [12]) is 0.138; in assay [3] (setting [13]) it was 3.56; in assay [3] (setting [14]) it was -0.549. In addition, the fluorescence slope in [5] is -0.423 (inactive). For the same compound, the NADPH fluorescence slope in [6] was -3.4e-05 (inactive). Also, in [7], the slope is 0.00504 (inactive).

In the case of `Cc1cc(NS(=O)(=O)c2ccc(N)cc2)no1`, in assay [1], the cell count is 614. The inhibition in assay [1] is 2.1% (inactive); in [2], -43.4% (inactive); in assay [4] it was -5.24% (inactive); in assay [8], 1.6% (inactive); in [10], 19.8% (inactive); in assay [11], 31.9% (inactive). Further, the nuclei count in assay [2] was 117%. In addition, the z-score in assay [3] (setting [12]) is -1.02; in [3] (setting [13]), -0.449; in assay [3] (setting [14]), 1.11. Also, the fluorescence slope in assay [5] was -0.445 (inactive). The NADPH fluorescence slope in assay [6] is -2.3e-05 (inactive). Also, the slope in assay [7] is 0.00461 (inactive). Moreover, the compound was called inactive in [9].

Regarding `COCCCNc1nc(-c2ccncc2)nc2ccccc12`, in assay [1], the cell count is 419. Also, the inhibition in [1] was 1.9% (inactive); in assay [2] it was -227% (inactive); in [4], 18.2% (inactive); in [8], 138% (active). In assay [2], the nuclei count was found to be 126%. For the same compound, the values for the z-score in [3] (setting [12]), in [3] (setting [13]) and in [3] (setting [14]) were 1.01, -0.929 and -0.825, respectively. Also, the fluorescence slope in [5] is -0.514 (inactive). Moreover, the NADPH fluorescence slope in assay [6] was -8.3e-05 (inactive). The slope in assay [7] was 0.00557 (inactive).

Consider `Cc1ccc2nc(NCc3ccccc3)[nH]c2c1`, for which the cell count in assay [1] was determined as 360. In addition, the inhibition in assay [1] is -2.3% (inactive); in assay [2] it was -217% (inactive); in assay [4] it was -14% (inactive); in assay [8], 24.8% (inactive). The compound also displayed a nuclei count in assay [2] of 171%. The z-score is -0.018 in assay [3] (setting [12]), -0.878 in [3] (setting [13]) and 0.83 in assay [3] (setting [14]). Besides, the fluorescence slope in [5] was -0.447 (inactive). Besides, the NADPH fluorescence slope in assay [6] was -0.00018 (inactive). Also, in assay [7], the slope is 0.00328 (inactive).

Take `Cc1noc(NS(=O)(=O)c2ccc(N)cc2)c1C`: the cell count in assay [1] was found to be 559. The inhibition in assay [1] was -7.4% (inactive); in [2], -149% (inactive); in assay [4] it was 5.42% (inactive); in assay [8], -6.69% (inactive); in [10], -9.57% (inactive); in [11], -11.4% (inactive). Besides, the nuclei count in assay [2] was 114%. Further, the results for the z-score in assay [3] (setting [12]), in assay [3] (setting [13]) and in [3] (setting [14]) were 0.375, -0.266 and -1.23, respectively. Moreover, in [5], the fluorescence slope was -0.478 (inactive). The NADPH fluorescence slope in assay [6] is 2.4e-05 (inactive). In [7], the slope was 0.00419 (inactive). Besides, the call in assay [9] was inactive.

For `CCCOC(=O)C1[C@H]2C(=O)N(Cc3ccco3)C[C@]23C=C[C@H]1O3` (stereo not given in full), in assay [1], the cell count was found to be 337. In addition, the inhibition was -2.3% (inactive) in [1], -90.3% (inactive) in assay [2], -7.01% (inactive) in assay [4] and 1.77% (inactive) in assay [8]. Moreover, the nuclei count in assay [2] worked out at 155%. For the same compound, the values for the z-score in [3] (setting [12]), in assay [3] (setting [13]) and in assay [3] (setting [14]) were -0.841, 0.28 and -0.596, respectively. Also, the fluorescence slope in [5] is -0.424 (inactive). In addition, the NADPH fluorescence slope in [6] is -0.000134 (inactive). In assay [7], the slope is 0.00455 (inactive).

Take `Cc1ccc2cc(CN(C(=O)c3ccco3)c3ccccc3C)c(=O)[nH]c2c1`: the cell count in assay [1] stood at 334. For the same compound, the inhibition in assay [1] is 8.3% (inactive); in [2], -73.2% (inactive); in [4], 17.5% (inactive); in assay [8] it was 32.2% (inactive). For the same compound, in assay [2], the nuclei count came out at 116%. Further, the z-score was 1.77 in [3] (setting [12]), -1.81 in assay [3] (setting [13]) and -0.15 in [3] (setting [14]). In addition, in [5], the fluorescence slope was -0.477 (inactive). Besides, the NADPH fluorescence slope in assay [6] is 1.8e-05 (inactive). The slope in assay [7] was 0.00844 (inactive).

For the compound `CC(=O)O[C@H]1C(=O)[C@]2(C)[C@H]([C@H](OC(=O)c3ccccc3)[C@]3(O)C[C@H](OC(=O)[C@H](O)[C@@H](NC(=O)c4ccccc4)c4ccccc4)C(C)=C1C3(C)C)[C@]1(OC(C)=O)CO[C@@H]1C[C@@H]2O`, in assay [1], the cell count is 508. Also, the inhibition was -11.8% (inactive) in assay [1]; -188% (inactive) in assay [2]; -2.46% (inactive) in assay [4]; 0.148% (inactive) in assay [8]; 17.7% (inactive) in [10]; 44.3% (inactive) in assay [11]. In assay [2], this compound registered a nuclei count of 105%. The values for the z-score in assay [3] (setting [12]), in assay [3] (setting [13]) and in [3] (setting [14]) were 0.529, 0.25 and 0.563, respectively. Also, the fluorescence slope in [5] is -0.449 (inactive). Further, in assay [6], the NADPH fluorescence slope was -1.6e-05 (inactive). Moreover, in [7], the slope is 0.00483 (inactive). In addition, the result in [9] was inactive.

Turning to `O=C1C2ON(c3ccccc3)C(c3ccncc3)C2C(=O)N1c1ccccc1` (stereo not given), the cell count in [1] was 359. Moreover, the inhibition in assay [1] was -4.2% (inactive); in assay [2], -13.9% (inactive); in assay [4] it was -14% (inactive); in assay [8] it was 5.79% (inactive). In [2], this compound showed a nuclei count of 147%. For the same compound, the values for the z-score in assay [3] (setting [12]), in assay [3] (setting [13]) and in assay [3] (setting [14]) were 0.798, -1.22 and 0.675, respectively. Further, in assay [5], the fluorescence slope is -0.419 (inactive). In addition, the NADPH fluorescence slope in [6] was -0.000134 (inactive). In addition, in assay [7], the slope was 0.00494 (inactive).

For the compound `COc1cccc(/C(O)=C2/C(=O)C(=O)N(CCN(C)C)C2c2ccc(Br)cc2)c1` (stereo not given), in assay [1], the cell count worked out at 321. Also, the inhibition in assay [1] was 18.1% (inactive); in assay [2], 14.2% (inactive); in [4], -12.3% (inactive); in assay [8], 28.7% (inactive). In [2], this compound displayed a nuclei count of 102%. Besides, the z-score in [3] (setting [12]) is 0.101; in assay [3] (setting [13]), 1.46; in assay [3] (setting [14]), -0.618. The fluorescence slope in assay [5] is -0.456 (inactive). For the same compound, the NADPH fluorescence slope in assay [6] is 7.9e-06 (inactive). In addition, in [7], the slope is 0.00697 (inactive).

As for `c1ccc(CN2CCN(c3nc(-c4ccccn4)nc4ccccc34)CC2)cc1`, in assay [1], the cell count stood at 275. Moreover, the inhibition in assay [1] is -1.9% (inactive); in [2], -134% (inactive); in assay [4] it was 20.2% (inactive); in assay [8] it was 130% (active). The compound further displayed a nuclei count in assay [2] of 96.6%. The z-score in [3] (setting [12]) was 0.978; in assay [3] (setting [13]) it was -1.13; in [3] (setting [14]), -0.507. In addition, in assay [5], the fluorescence slope is -0.498 (inactive). Also, the NADPH fluorescence slope in assay [6] was 4.9e-06 (inactive). Further, the slope in [7] is 0.00604 (inactive).
